# Values quoted from earlier work in PubChem BioAssay AID977608.
# About 4,300 (100%) of roughly 4,300 compounds were called active. No cut-off is given here; in the data, nearly all actives have IC50 up to about 1400 µM. So high a share suggests a set chosen from earlier hits. This is one part of the list. Where a SMILES comes first, the peptide text is derived from it. Square brackets hold non-standard residues; d marks the D form. Peptide text beside a SMILES is read from it. [ ]: non-standard residue; d: D form. Orn(CH(NH2)2) = NC(N)NCCC[C@H](N)C(=O)O
# Assay: protein-ligand inhibition affinities from structures – PDB-derived complexes (AID 977608)
smiles,measurement,setting,value
Cn1c(=O)c(C(=O)NCC(=O)O)c(O)c2ccccc21,IC50,"literature IC50, protein: EGL NINE HOMOLOG 1, PDB entry 4bqw",0.033 µM (active)
CO[C@H]1CN(c2nc(-c3ncnn3C)c(C(=O)O)s2)CC[C@H]1NC(=O)c1[nH]c(C)c(Cl)c1Br,IC50,"literature IC50, protein: DNA GYRASE SUBUNIT B, PDB entry 4bae",0.003 µM (active)
Nc1ccc(CC(=O)OCCc2ccccc2)c(C=O)c1,IC50,"literature IC50, protein: RHOMBOID PROTEASE GLPG, PDB entry 3zeb",0.74 µM (active)
Cc1ccc(S(=O)(=O)Nc2ccc(Oc3ccccc3)cc2C(=O)O)cc1,IC50,"literature IC50, protein: Genome polyprotein, PDB entry 4j08",0.22 µM (active)
Cc1ccc(S(=O)(=O)Nc2cc(Oc3ccccc3)ccc2C(=O)O)cc1,IC50,"literature IC50, protein: Genome polyprotein, PDB entry 4j0a",0.16 µM (active)
N=C[C@@H]1CCCN1C(=O)CNC12C[C@@H]3C[C@@H](CC(O)(C3)C1)C2,IC50,"literature IC50, protein: Dipeptidyl peptidase 4, PDB entry 3w2t",0.0292 µM (active)
O=C(O)c1sc(-c2ccccc2)cc1N1C(=O)CC[C@@H]1C1CCCCC1,IC50,"literature IC50, protein: NS5B, PDB entry 4tn2",0.12 µM (active)
Cc1[nH]ncc1-c1ccc(F)cc1,IC50,"literature IC50, protein: Adenylate cyclase type 10 hsolAC, PDB entry 4oz2",1000 µM (active)
Cc1[nH]ncc1-c1ccccc1Cl,IC50,"literature IC50, protein: Adenylate cyclase type 10 hsolAC, PDB entry 4oyo",300 µM (active)
O=c1c2ccccc2oc2c(Cc3ccc(O)cc3)[nH]c(-c3cccs3)c12,IC50,"literature IC50, protein: cGMP-specific 3',5'-cyclic Phosphodiesterase-5 (PDE5), PDB entry 4md6",0.017 µM (active)
CCC(=N)C[C@@H](c1ccccc1)[C@]12Nc3cc(C)c(C)cc3N(C[C@H](O)[C@H](O)[C@H](O)CO[P+](O)(O)O[P+](O)(O)OC[C@H]3O[C@@H](n4cnc5c(N)ncnc54)[C@H](O)[C@@H]3O)[C@@H]1NC(=O)NC2=O,IC50,"literature IC50, protein: LYSINE-SPECIFIC HISTONE DEMETHYLASE 1A, PDB entry 4uv9",0.975 µM (active)
Cc1cc2c(cc1C)N([C@@](N)(CCc1ccccc1)c1ccccc1)C1C(=O)NC(=O)N=C1N2C[C@H](O)[C@H](O)[C@H](O)CO[P+](O)(O)O[P+](O)(O)OC[C@H]1O[C@@H](n2cnc3c(N)ncnc32)[C@H](O)[C@@H]1O (some centres not stated),IC50,"literature IC50, protein: LYSINE-SPECIFIC HISTONE DEMETHYLASE 1A, PDB entry 4uvc",0.131 µM (active)
CC(=N)C[C@@H](c1ccccc1)[C@]12Nc3cc(C)c(C)cc3N(C[C@H](O)[C@H](O)[C@H](O)CO[P+](O)(O)O[P+](O)(O)OC[C@H]3O[C@@H](n4cnc5c(N)ncnc54)[C@H](O)[C@@H]3O)[C@@H]1NC(=O)NC2=O,IC50,"literature IC50, protein: LYSINE-SPECIFIC HISTONE DEMETHYLASE 1A, PDB entry 4uva",1.78 µM (active)
Cc1cc2c(cc1C)N1[C@@](C)(N)CC(c3ccccc3)[C@]13C(=O)NC(=O)N[C@H]3N2C[C@H](O)[C@H](O)[C@H](O)CO[P+](O)(O)O[P+](O)(O)OC[C@H]1O[C@@H](n2cnc3c(N)ncnc32)[C@H](O)[C@@H]1O (some centres not stated),IC50,"literature IC50, protein: LYSINE-SPECIFIC HISTONE DEMETHYLASE 1A, PDB entry 4uvb",3.26 µM (active)
Cc1cc2c(cc1C)N(C[C@H](O)[C@H](O)[C@H](O)CO[P+](O)(O)O[P+](O)(O)OC[C@H]1O[C@@H](n3cnc4c(N)ncnc43)[C@H](O)[C@@H]1O)[C@@H]1NC(=O)NC(=O)[C@@]1([C@@H](CC(=N)Cc1ccccc1)c1ccccc1)N2,IC50,"literature IC50, protein: LYSINE-SPECIFIC HISTONE DEMETHYLASE 1A, PDB entry 4uv8",0.335 µM (active)
O=C(O)c1nc(-c2ccc3cccc(N=Nc4nc5ccccc5s4)c3c2)sc1CCCCc1ccccc1,IC50,"literature IC50, protein: BCL-2-LIKE PROTEIN 1, PDB entry 3zlo",0.0015 µM (active)
CC[C@H](C)[C@H](NC(=O)[C@H](C)NC(=O)[C@H](CC(N)=O)NC(=O)[C@@H]1CCCN1C(=O)[C@@H](N)CC(C)C)C(=O)NCC(=O)N[C@@H](CCCNC(N)N)C(=O)O (H-LPNAIG[Orn(CH(NH2)2)]-OH),IC50,"literature IC50, protein: Low-density lipoprotein receptor-related protein 6, PDB entry 3sov",61 µM (active)
C#CC[C@H](NC(=O)[C@@H](NC(=O)[C@H](CC(C)C)NC(=O)[C@@H](NC(=O)CNC(=O)[C@@H](NC(=O)CNC(=O)[C@H](C)NC(=O)[C@@H](CCC)NC(=O)[C@](C)(N)c1ccccc1)[C@@H](C)CC)[C@@H](C)CC)[C@@H](C)O)C(=O)O,IC50,"literature IC50, protein: HLA class I histocompatibility antigen, A-2 alpha chain HLA-A 0201, PDB entry 4wj5",0.51 µM (active)
NCCCC[C@H](N)C(=O)N[C@@H](CCCNC(N)N)C(=O)N1CCC[C@H]1C(=O)N1CCC[C@H]1C(=O)N1CCC[C@H]1C(=O)N1CCC[C@H]1C(=O)N1CCC[C@H]1C(=O)N1CCC[C@H]1C(=O)NCC(=O)O (H-K[Orn(CH(NH2)2)]PPPPPPG-OH),IC50,"literature IC50, protein: cortactin isoform a, PDB entry 2d1x",7.9 µM (active)
CC[C@H](C)[C@H](NC(=O)[C@@H](NC(=O)[C@@H](NC(=O)[C@H](CCCNC(N)N)NC(=O)[C@H](CCCCN)NC(=O)[C@H](CO)NC(=O)[C@H](CCCNC(N)N)NC(=O)CNC(=O)[C@@H](NC(=O)[C@H](CCC(N)=O)NC(=O)CNC(=O)[C@H](CC(C)C)NC(=O)[C@H](CCCCN)NC(=O)[C@@H]1CCCN1C(=O)[C@@H]1CCCN1C(=O)[C@H](CCCNC(N)N)NC(=O)[C@@H](N)CCCCN)[C@@H](C)CC)C(C)C)C(C)C)C(=O)O (H-K[Orn(CH(NH2)2)]PPKLGQIG[Orn(CH(NH2)2)]SK[Orn(CH(NH2)2)]VVI-OH),IC50,"literature IC50, protein: Calcium/calmodulin dependent protein kinase II, PDB entry 3kl8",0.12 µM (active)
CC[C@H](C)[C@H](NC(=O)[C@H](CO[P+](O)(O)O)NC(=O)[C@H](C)NC(=O)[C@H](CCC(N)=O)NC(=O)[C@@H](N)CCCNC(N)N)C(=O)N[C@@H](CCC(=O)O)C(=O)N[C@@H](CC(C)C)C(=O)N1CCC[C@H]1C(=O)N[C@@H](CO)C(=O)N[C@@H](CCSC)C(=O)O,IC50,"literature IC50, protein: HLA class I histocompatibility antigen, PDB entry 3bh8",0.0112 µM (active)
CC[C@H](C)[C@H](NC(=O)[C@H](CCCNC(N)N)NC(=O)CNC(=O)[C@@H](NC(=O)[C@@H](NC(=O)[C@@H](NC(=O)[C@@H](NC(=O)[C@H](CO)NC(=O)CNC(=O)CN)C(C)C)C(C)C)[C@@H](C)CC)C(C)C)C(=O)N[C@H](C(=O)N[C@@H](CC(C)C)C(=O)N[C@@H](CO)C(=O)O)[C@@H](C)CC (HELM PEPTIDE1{G.G.S.V.V.I.V.G.[NC(N)NCCC[C@H](N[*:1])C(=O)[*:2]].I.I.L.S}$$$$V2.0),IC50,"literature IC50, protein: Genome polyprotein (D1194V mutation), PDB entry 4i32",0.058 µM (active)
same,IC50,"literature IC50, protein: Genome polyprotein (R1181K mutation), PDB entry 4i33",0.0047 µM (active)
same,IC50,"literature IC50, protein: Genome polyprotein, PDB entry 4i31",0.00048 µM (active)
CCCNc1nc(N)c(C(=O)c2ccc(Cl)s2)s1,IC50,"literature IC50, protein: Cyclin-dependent kinase 2, PDB entry 3s00",12 µM (active)
Nc1nc(NC2C=C2)cc(-c2cccc(Cl)c2Cl)n1,IC50,"literature IC50, protein: 7,8-dihydro-8-oxoguanine triphosphatase, human MTH1 protein, PDB entry 4n1u",0.005 µM (active)
CNc1cc(-c2cccc(Cl)c2Cl)nc(N)n1,IC50,"literature IC50, protein: 7,8-dihydro-8-oxoguanine triphosphatase, human MTH1 protein, PDB entry 4n1t",0.0008 µM (active)
